# Compound activity from PubChem BioAssay.
# Compounds with a hit are over-represented: about 19% of the library has one in this group of screens.
# HepG2 tox: HepG2 cytotoxicity, counter-screen for TGF-b inhibitors. HepG2 CAGA-GFP viability, ATP luminescence, 18 h. Potency, µM (highest dose often 46.1 µM), for inactives: at the top dose activity change, negative = cytotoxicity, usual class: cytotoxic. 0.76% of 410,000 active; note: potency is the fitted concentration of half-maximal effect
#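 CellTiter-Glo luminescence gave cytotoxicity after 18 hours at 37 degrees C. The cells were HepG2 CAGA-GFP in 1% FBS DMEM, stimulated with 500 pg/mL TGF-beta after compound addition. %Activity was normalised to no-cell wells (complete cell-killing) and DMSO (no toxicity), and curves were fitted and classified.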
# TDP1 inh: TDP1 (human) enzyme inhibition | Q9NUW8 | recombinant TDP1, AlphaScreen DNA substrate cleavage | Potency, µM (doses to about 130 µM), for inactives: top-dose activity change, negative = inhibition, actives largely listed as inhibitors | 0.28% of 350,000 active; note: potency is the fitted concentration of half-maximal effect; % is set by controls: 0 for no effect and ±100 for the full control effect; nearly all actives have a fitted effect of over 40% in size
# Target sequence (Q9NUW8 whole entry, looked up): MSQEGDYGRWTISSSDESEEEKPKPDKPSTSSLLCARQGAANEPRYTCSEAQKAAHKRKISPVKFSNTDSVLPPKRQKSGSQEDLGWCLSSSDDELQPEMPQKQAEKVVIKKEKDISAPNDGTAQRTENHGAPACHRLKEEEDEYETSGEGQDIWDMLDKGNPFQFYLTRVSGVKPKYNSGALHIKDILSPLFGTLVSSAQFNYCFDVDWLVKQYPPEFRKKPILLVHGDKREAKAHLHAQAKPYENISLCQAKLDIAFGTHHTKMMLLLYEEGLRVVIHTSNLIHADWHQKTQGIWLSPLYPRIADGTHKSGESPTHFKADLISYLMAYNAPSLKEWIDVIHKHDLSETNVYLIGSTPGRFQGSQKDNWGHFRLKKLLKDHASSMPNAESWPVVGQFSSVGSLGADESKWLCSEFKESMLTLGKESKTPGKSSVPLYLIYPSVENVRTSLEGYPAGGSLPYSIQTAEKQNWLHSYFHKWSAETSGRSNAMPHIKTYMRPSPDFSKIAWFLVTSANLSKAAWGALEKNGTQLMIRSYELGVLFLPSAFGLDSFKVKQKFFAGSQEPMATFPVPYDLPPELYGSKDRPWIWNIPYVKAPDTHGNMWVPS
#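 Recombinant E. coli-expressed Tdp1 (1 nM) preincubated with compound 15 min at RT, then 5'-biotin/3'-phosphotyrosine-FITC DNA substrate (15 nM) added for 5 min. AlphaScreen beads (10 ug/ml) added, 10 min RT; tyrosine-FITC cleavage read as signal loss.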
# TGFb inhibitor: TGF-b pathway inhibition. Potency, µM (titrated, usually from 46.1 µM), for the others: at the top dose activity, negative = inhibition, actives largely listed as inhibitors. HepG2 CAGA-GFP TGF-b/SMAD3 reporter, GFP fluorescence, 18 h; TGF-beta stimulated, 500 pg/mL final. 1.2% of 410,000 active; note: potency is the fitted concentration of half-maximal effect; % is set by controls: 0 for no effect and ±100 for the full control effect; nearly all actives have a fitted effect of over 65% in size
#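 HEPG2 CAGA-GFP cells (1000/well, DMEM with 1% FBS) were pre-incubated 2 h at 37 degrees C, given compound by pin tool, then stimulated with TGF-beta at 500 pg/mL final for 18 h before per-cell GFP fluorescence imaging.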
# TDP1 cell CPT: DT40-hTDP1 cell growth loss with CPT. Potency, µM (top dose mostly 46.2 µM), inactives show at the highest dose activity change, negative = growth inhibition, most hits filed as inhibitors. chicken DT40 Tdp1-/-;hTDP1 cells + 20 nM CPT, ATP luminescence, 48 h. 12% of 420,000 active; note: potency is the fitted concentration of half-maximal effect; % is set by controls: 0 for no effect and ±100 for the full control effect; nearly all actives have a fitted effect of over 55% in size
#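 Chicken DT40 Tdp1-/- cells stably complemented with human TDP1 were seeded at 400 cells/well in medium containing 20 nM camptothecin, exposed to pin-transferred compounds, and grown at 37 °C for at least 48 hr. Viability was read as ATP luminescence.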
# DT40 TDP1 no CPT: qHTS for Inhibitors of human tyrosyl-DNA phosphodiesterase 1 (TDP1): qHTS in cells in absence of CPT. DT40 Tdp1-/- hTDP1 cells, no CPT, ATP luminescence, 48 h. Potency, µM (top dose mostly 46.2 µM), inactives show at the highest dose activity change, negative = growth inhibition, most hits filed as inhibitors. 15% of 420,000 active; note: potency is the fitted concentration of half-maximal effect; % is set by controls: 0 for no effect and ±100 for the full control effect; nearly all actives have a fitted effect of over 55% in size
#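 No-CPT arm: Tdp1-/-;hTDP1 DT40 cells (400/well) plus compounds, incubated ≥48 hr at 37 °C. Readout CellTiter-Glo luminescence.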
# IL1B secr inh: blocks inflammasome-driven IL-1 beta release | THP-1 LPS/ATP IL-1B secretion, AlphaLISA, 16 h; active compounds read low | activity change, % at 57.5 µM | 4.7% of 360,000 active; in the data active = activity change below about -50%; inconclusive = mostly about -30% to -49%; note: % is set by controls: 0 for no effect and ±100 for the full control effect
#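 Secreted IL-1B measured by AlphaLISA bead assay after 16 h compound exposure of THP-1 cells; compounds (final up to 57.5 uM) added 1 h before LPS (250 ng/mL) and ATP (1.25 mM) stimulation; lower signal means less secretion.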
# * marks the source's active call; other numbers are inactive results; ? = inconclusive; nt = no result given; ! = a repeat was not active. Unless noted, calls come from the whole dose curve; as a rule, active = well fitted curve in the direction sought with a large enough effect; inconclusive = small, poorly fitted or top-dose-only effect, or another doubt; inactive = no such curve, though single readings can be large; an effect the other way counts as inactive or inconclusive.
SMILES,HepG2 tox,TDP1 inh,TGFb inhibitor,TDP1 cell CPT,DT40 TDP1 no CPT,IL1B secr inh
O=C(CN1C(=O)COc2ccc(S(=O)(=O)N3CCCC3)cc21)N1CCN(c2ccc(F)cc2)CC1,-16%,4%,-2%,nt,nt,nt
COc1ccc(NC(=O)N(C)C[C@@H]2OCc3cnnn3CCCC(=O)N([C@@H](C)CO)C[C@H]2C)cc1,-1%,nt,3%,-4%,-23%,-9
CCOc1ccc2nc(N3CCCC(C(=O)NCc4ccccc4OC)C3)sc2c1 (centres undefined),10%,1%,?,?,23µM*,nt
CCOC(=O)Nc1ccc2nc(N3CCCCCC3)sc2c1,10%,nt,-3%,3.7µM*,2.6µM*,46
CCOC(=O)c1sc2c(c1C)c(=O)n(CCO)c(=O)n2Cc1ccccc1,1%,nt,-11%,15µM*,16µM*,-1
COCCNc1nc(-c2cc(C)n(CCc3ccc(OC)cc3)c2C)cs1,-23%,7%,?,16µM*,18µM*,-16
Cc1c(C(=O)NCCc2ccccn2)cnn1-c1nccc(-c2cccs2)n1,nt,nt,nt,-12%,-17%,nt
CC(=O)N1CCN(S(=O)(=O)c2cccc(C(=O)NNC(=O)COc3ccc(F)cc3)c2)CC1,-27%,0%,-27%,-1%,-3%,73
CCn1c(=O)c2ccccc2n2c(SCC(=O)NCc3cccs3)nnc12,8%,1%,4%,-26%,-9%,0
CC(C)NC(=O)[C@]1(C)CCC[C@@]2(C)C3CC[C@@]4(C)C[C@]3(CCC21)CC4=O (some centres undefined),-13%,1%,?,?,-28%,17
CC1=CC(=O)C(C(C)C)=C/C1=N/OC(=O)c1cccc([N+](=O)[O-])c1,-33%,4%,?,23µM*,12µM*,-101*
Cc1cccc(C(=O)Nc2sc3c(c2C(=O)O)CCCC3)c1,-24%,nt,0%,16µM*,?,-13
CCC(=O)c1ccc(N2CCN(C(=O)c3ccccc3F)CC2)c(F)c1,-6%,8%,-25%,10µM*,21µM*,0
CC(C)(CO)NCc1c(OCc2ccc(Cl)cc2)ccc2ccccc12,-58%,nt,?,?,?,-106*
CN(C)c1ccc(/C=N/NC(=O)c2ccccc2Cl)cc1,2%,0%,-5%,5.8µM*,7.3µM*,?
COc1ccc(OC)c(CCNC(=O)CN2C(=O)COc3ccc(S(=O)(=O)N4CCCCCC4)cc32)c1,-4%,9%,?,nt,nt,nt
CCOC(=O)[C@@H]1[C@H]2COc3ccc(Br)cc3[C@H]2N2C(=O)N(c3ccc(Br)cc3)C(=O)[C@]12C,-15%,nt,-24%,?,?,8
Cc1cc(C(=O)CSc2ncn[nH]2)c(C)n1-c1cccc(S(=O)(=O)N2CCOCC2)c1,5%,1%,0%,?,18µM*,-17
O=C(Nc1ccncc1)c1ccc(S(=O)(=O)Nc2ccccc2)cc1,-20%,-1%,3%,15µM*,12µM*,15
COc1ccc(C(=O)N2CCC(n3nccc3NC(=O)C3CCOC3)CC2)cc1 (centres undefined),-12%,6%,?,21%,0%,2
c1ccc2nc(-c3nc4ccccc4[nH]3)ccc2c1,-61%,6%,10%,?,5.2µM*,15
O=C(NCCc1ccccc1)C(c1cccs1)N(C(=O)c1csnn1)C1CC1 (centres undefined),-3%,3%,-19%,?,-28%,-8
CC(C)C[C@@H](CC(=O)N[C@@H](CCC(=O)O)CC(=O)O)NC(=O)[C@@H]1CNCC[C@H]1NC(=O)C[C@@H](NC(=O)C[C@H](CO)NC(=O)[C@@H]1CCCC[C@H]1N)C(C)C,nt,-1%,nt,nt,nt,nt
